Hits are enriched below; roughly 2.9% of the tested compounds scored in any of these assays.
PAFAH2 FP inh: inhibitors of human PAFAH2. Q99487. recombinant PAFAH2, FP-rhodamine activity probe, fluorescence polarization. inhibition, % at 3.39 µM. 340,000 compounds, 0.99% hits. AID 492956;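 active = inhibition above the mean over all tested compounds plus 3 SD, cut at about 30% in these data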;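 note: inhibitors block probe labeling of enzyme so polarization drops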
Fam108B counter: Fam108B inhibition, counter-screen for RBBP9 inhibitors. recombinant Fam108B, FP-Rh probe fluorescence polarization. 300,000 compounds, 0.33% hits. AID 1947. inhibition, % at 9.51 µM;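 active = inhibition above the screen mean inhibition plus 3 SD, computed separately per campaign, cut at about 18% in these data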;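 note: inhibitors lower polarization as less probe binds the enzyme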
PME-1 primary: blocks human protein phosphatase methylesterase 1; recombinant PME-1, FP-Rh probe fluorescence polarization; inhibition, % at 5.9 µM; 320,000 compounds, 0.53% hits;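 active = inhibition above the campaign mean of all compounds plus 3 SD, cut at about 26% in these data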;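 note: competitive labeling of PME-1 active site by serine hydrolase directed probe; inhibitors block probe labeling so polarization falls and inhibition rises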
Target sequence (Q9Y570 whole entry, looked up): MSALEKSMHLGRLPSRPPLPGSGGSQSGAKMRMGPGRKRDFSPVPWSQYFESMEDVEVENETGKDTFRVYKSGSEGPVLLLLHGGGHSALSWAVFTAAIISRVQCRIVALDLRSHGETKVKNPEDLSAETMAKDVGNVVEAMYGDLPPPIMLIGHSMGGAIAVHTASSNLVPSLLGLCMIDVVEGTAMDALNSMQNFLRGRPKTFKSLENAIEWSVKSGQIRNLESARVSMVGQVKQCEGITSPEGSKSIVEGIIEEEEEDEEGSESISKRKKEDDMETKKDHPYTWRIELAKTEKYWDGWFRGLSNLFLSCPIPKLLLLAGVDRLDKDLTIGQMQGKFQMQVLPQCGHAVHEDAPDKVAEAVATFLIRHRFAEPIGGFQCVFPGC
PAFAH1B2 inh: PAFAH1B2 (human) inhibition. recombinant PAFAH1B2, FP-rhodamine activity probe, fluorescence polarization. P68402. AID 492953. 340,000 compounds, 1.2% hits. inhibition, % at 3.39 µM;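 active = inhibition above the mean of all tested compounds plus 3 SD, cut at about 24% in these data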
PAFAH1B3 inh: PAFAH1B3 (human) inhibition | Q15102 | recombinant PAFAH1B3, FP-rhodamine probe, fluorescence polarization | inhibition, % at 3.39 µM | 340,000 compounds, 0.28% hits | AID 492972;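 active = inhibition above the screen-wide average of all tested compounds plus 3 SD, cut at about 25% in these data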
Target sequence (Q15102 whole entry, looked up): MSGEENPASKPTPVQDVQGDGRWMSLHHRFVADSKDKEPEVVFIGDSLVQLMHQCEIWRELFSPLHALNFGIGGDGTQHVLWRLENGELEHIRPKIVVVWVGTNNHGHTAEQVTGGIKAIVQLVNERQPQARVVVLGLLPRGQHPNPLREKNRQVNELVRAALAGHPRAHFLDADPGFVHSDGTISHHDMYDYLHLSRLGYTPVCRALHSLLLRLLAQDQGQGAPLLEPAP
pPAFAH inh: pPAFAH (human) enzyme inhibition. inhibition, % at 3.39 µM. recombinant pPAFAH, FP-rhodamine probe fluorescence polarization. 330,000 compounds, 1.5% hits. AID 463082. Q13093;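 active = inhibition above the mean inhibition across the screen plus 3 SD, cut at about 25% in these data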;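 note: inhibitors block binding of the rhodamine activity-based probe so polarization drops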
Fam108b inh conf: Fam108b (mouse) hydrolase inhibition, confirmation assay. shares compounds with Fam108B counter. recombinant Fam108b, FP-Rh probe fluorescence polarization. inhibition, % at 9.51 µM. 930 compounds, 44% hits;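 active = inhibition above a limit from the primary screen, the mean over all compounds plus 3 SD, cut at about 19% in these data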;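 note: inhibitors free the probe so polarization falls as inhibition rises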
Fam108b ABPP HTS: mouse ABHD17B inhibition | shares compounds with Fam108B counter | recombinant Fam108b, gel-based ABPP, fluorophosphonate probe | inhibition, % at 20 µM | 260 compounds, 44% hits; in the data active = inhibition above about 40%
Large screens that a line does not name were inactive (follow-up assays come after a bar, where shown).

COc1cc(OC)c(C(=O)OCC(=O)Nc2cc(C)on2)cc1OC	none
O=C(c1ccc(CS(=O)Cc2ccc(Cl)cc2)o1)N1CCN(c2ccccc2F)CC1 (stereo unspecified)	none
O=C(NN=Cc1ccc(O)cc1)c1cccc(NN=Cc2ccc(O)cc2)c1	none (no result: PAFAH2 FP inh, Fam108B counter, PME-1 primary, PAFAH1B2 inh, PAFAH1B3 inh, pPAFAH inh) | Fam108b ABPP HTS 95
CCN(CC)CCCNC(=O)c1cn(CC)c2ccc(S(=O)(=O)N(C)C3CCCCC3)cc2c1=O	none
Cc1[nH]c2ccccc2c1C=NNC(=O)c1cccc(S(=O)(=O)Nc2cccc(C(F)(F)F)c2)c1	none (no result: PAFAH2 FP inh, Fam108B counter, PME-1 primary, PAFAH1B2 inh, PAFAH1B3 inh, pPAFAH inh) | Fam108b ABPP HTS 95
O=C(NCc1ccccc1)c1sc(=S)n2c1[nH]c(=O)c1ccccc12	PAFAH2 FP inh 42, Fam108B counter 40, PAFAH1B2 inh 54, PAFAH1B3 inh 31, pPAFAH inh 34 | Fam108b inh conf 55 | Fam108b ABPP HTS inactive
O=C(Nc1ccc(O)c(-c2nc3ccccc3s2)c1)c1cccs1	none
COc1cccc(/C=N/NC(=O)c2[nH]c(C)c(C(=O)N/N=C/c3cccc(OC)c3O)c2C)c1O	Fam108B counter 39, PME-1 primary 35, PAFAH1B3 inh 45, pPAFAH inh 28 | Fam108b inh conf 60
Cc1cc(CSc2ccccc2)ccc1NC(=O)c1ccc(Cl)c([N+](=O)[O-])c1	Fam108B counter 25 | Fam108b inh conf 63 | Fam108b ABPP HTS inactive
CN(C)c1ccc(/C=N/NC(=O)c2cccc(C(=O)N/N=C/c3ccc(N(C)C)cc3)n2)cc1	none
COc1ccc(/C=N/NC(=O)c2cccc([N+](=O)[O-])c2)cc1OS(=O)(=O)c1ccccc1	Fam108B counter 31 | Fam108b inh conf 26
COc1ccccc1OCc1ccc(C(=O)Nc2cc(OC)c(OC)c(OC)c2)o1	none (no result: Fam108B counter, PME-1 primary, pPAFAH inh)
Oc1c(Br)cc(Br)cc1/C=N/NC(=S)N[C@H]1CC2C=CC1C2 (stereo partly specified)	PAFAH2 FP inh 57, Fam108B counter 18, pPAFAH inh 46 | Fam108b inh conf inactive
CCn1c(CSc2nnc(-c3cccnc3)n2-c2ccccc2C)nc2cc(C(=O)O)ccc21	Fam108B counter 69, PME-1 primary 76, pPAFAH inh 42 (no result: PAFAH2 FP inh, PAFAH1B2 inh, PAFAH1B3 inh) | Fam108b inh conf 90 | Fam108b ABPP HTS inactive
Cc1nn(C(=O)c2ccco2)c(C)c1Sc1ccc(Br)cc1	none
CCn1c(CSc2nnc(-c3ccncc3)n2CCOC)nc2cc(C(=O)O)ccc21	PAFAH2 FP inh 47, Fam108B counter 25, PME-1 primary 32, PAFAH1B2 inh 36, PAFAH1B3 inh 27, pPAFAH inh 30 | Fam108b inh conf 35 | Fam108b ABPP HTS inactive
COc1cc(-c2noc(C)c2C(=O)NCCc2ccccc2)cc(OC)c1OC	none (no result: Fam108B counter, PME-1 primary)
CCOc1cc(N2CCOCC2)c(OCC)cc1NC(=O)COC(=O)[C@@H]1CCCN1S(=O)(=O)c1ccccc1F	none
CC1OC2(C)OC(=N)C1(C#N)C(C#N)(C#N)C2c1ccccc1 (stereo unspecified)	none
Cn1ccnc1SCCNC(=O)CCc1nnc(CCc2ccccc2)o1	none
CCN(CC)S(=O)(=O)c1ccc(Nc2ccc(-c3ccc4c(c3)OCCO4)nn2)cc1	Fam108B counter 20 | Fam108b inh conf inactive
Cc1ccc(O)c(O)c1	none (no result: PAFAH2 FP inh, PAFAH1B2 inh, PAFAH1B3 inh)
CC(=O)Nc1ccc(OCC(O)CN2CCN(c3ccc(F)cc3)CC2)cc1 (stereo unspecified)	none
CC(=O)NC1=C(NC2CCS(=O)(=O)C2)C(=O)c2ccccc2C1=O (stereo unspecified)	none
C=CCNC(=O)c1cc2c(=O)n3ccccc3nc2s1	none
COCc1nnc(NC(=O)CCCOc2ccccc2OC)s1	none
Oc1ccc(/C=N/n2c(COc3ccccc3)n[nH]c2=S)c(O)c1	none
CCN(c1ccccc1)S(=O)(=O)c1ccc(Cl)c(NC(=O)COC(=O)c2cc(O)c3ccccc3c2O)c1	Fam108B counter 20, PME-1 primary 40 (no result: PAFAH2 FP inh, PAFAH1B2 inh, PAFAH1B3 inh) | Fam108b inh conf 48
Oc1oc(-c2ccccc2Br)nc1C=Nc1ccccn1	none (no result: PAFAH2 FP inh, Fam108B counter, PME-1 primary, PAFAH1B2 inh, PAFAH1B3 inh, pPAFAH inh) | Fam108b ABPP HTS 90
NC(=O)c1cc[n+](CC(=O)c2ccc(NC(=O)c3ccccc3)cc2)cc1	none
O=C(COC(=O)C1(c2ccccc2F)CCCC1)N1CCN(C(=O)c2ccco2)CC1	none
COc1ccc(NC(=O)COC(=O)c2cccc(S(=O)(=O)N3CCCCC3)c2)c(OC)c1	none (no result: Fam108B counter)
Cc1ccnc(NC(=O)CSc2ccccn2)c1	none
CN(C)c1nc(-c2cccnc2)nc(-c2ccccc2)c1C#N	none (no result: Fam108B counter, PME-1 primary, pPAFAH inh)
Cc1ccsc1C=Nc1ccc(O)cc1	Fam108B counter 42, PME-1 primary 55 | Fam108b inh conf inactive
COC(=O)NN=C1CCC(c2ccccc2)CC1 (stereo unspecified)	none (no result: Fam108B counter, PME-1 primary, pPAFAH inh)
COC1OC2COC(c3ccccc3)OC2C(OC(C)=O)C1OC(C)=O (stereo unspecified)	none (no result: Fam108B counter, PME-1 primary, pPAFAH inh)
Cc1ccc(-c2csc3nc(C(C)C)oc(=O)c23)c(C)c1	Fam108B counter 67 | Fam108b inh conf 66 | Fam108b ABPP HTS 50
CC1(C)CC[C@@]23CC[C@]4(C)[C@@](OC2=O)(C3C1)[C@H]1O[C@H]1C1[C@@]2(C)CC[C@H](O)C(C)(C)C2CC[C@]14C (stereo partly specified)	none (no result: PAFAH2 FP inh, PAFAH1B2 inh, PAFAH1B3 inh)
Oc1ccc(N=Cc2ccc(O)c(O)c2)cc1	Fam108B counter 36, PME-1 primary 47, PAFAH1B3 inh 34, pPAFAH inh 34 | Fam108b inh conf inactive
COc1cccc(Nc2nc(-c3cccc(N4C(=O)c5ccccc5C4=O)c3)cs2)c1	Fam108B counter 31 | Fam108b inh conf inactive
CC(=O)Nc1cccc(NC(=O)CSc2ncc(C(=O)Nc3ccccc3)c(=O)n2C)c1	none
CCCCCC(=O)Nc1nc(C)c(-c2csc(Nc3ccc(Cl)cc3)n2)s1	Fam108B counter 20 | Fam108b inh conf inactive
CCn1c2ccccc2c2cc(NC(=O)c3ccc([N+](=O)[O-])cc3)ccc21	Fam108B counter 25 | Fam108b inh conf inactive
Cc1ccc(NC(=O)Cn2cc(C(F)(F)F)cc(Cl)c2=O)cc1S(=O)(=O)N1CCCCC1	none
Cc1ccc(NC(=O)/C(C#N)=C(\N)C(Cl)(Cl)Cl)nc1	PAFAH2 FP inh 41, Fam108B counter 21, PAFAH1B2 inh 45, PAFAH1B3 inh 43 | Fam108b inh conf 23
COc1ccc(Nc2nc3ccccc3nc2NS(=O)(=O)c2cccs2)c(OC)c1	Fam108B counter 23 | Fam108b inh conf inactive
CC1(C)C(=O)OC(c2cccn2-c2ccc([N+](=O)[O-])cc2)C(C)(C)C1=O (stereo unspecified)	none
Cc1ccc(Nc2nc(-c3sc(NC(=O)c4ccc([N+](=O)[O-])cc4)nc3C)cs2)cc1	Fam108B counter 22 (no result: PAFAH2 FP inh, PAFAH1B2 inh, PAFAH1B3 inh) | Fam108b inh conf inactive
